Laboratory results: PubChem BioAssay (Tox21)
Results filed as inconclusive are left out. Calls of active or inactive are those of the source. Calls come from the whole dose curve; as a rule, active = well fitted cell-killing curve with a large enough effect in the repeat runs; inconclusive = weak or mixed curves, or effect the other way; inactive = flat fitted curve, though single readings scatter.

Test: qHTS assay to identify small molecule agonists of the sonic hedgehog signaling (Shh) pathway - cell viability counter screen (AID 1259366); note: nearly all actives have a fitted effect of over 50% in size
Details: NIH/3T3 Gli1-Luc viability, CellTiter-Fluor, 24 h; series mostly up to 92.4 µM; viability change, negative = cytotoxic: at the top concentration
From the text: National Center for Advancing Translational Sciences [NCATS]
NIH Chemical Genomics Center [NCGC]
U.S. Environmental Protection Agency [EPA]
National Institutes of Environmental Health Sciences [NIEHS]
National Toxicology Program [NTP]
U.S. Food and Drug Administration [FDA]
The sonic hedgehog (Shh) pathway is essential for normal embryonic development. Dysregulation of the Shh pathway can cause severe developmental defects in organs. Therefore chemicals that interfere with the pathway are potential developmental toxicants. A cell line designated 3T3Gli1-Luc (DMB/OARSA/CFSAN/FDA, Laurel, MD), a NIH/3T3 derived clone containing stably integrated Gli1-Luc reporter is used to detect chemical interference of the Shh pathway, by changes in the expression of the firefly Luc gene under the control of the Gli1 transcriptional response element. This cell line was used to screen Tox21 libraries for identifying and prioritizing the potential developmental toxicants that interfere Shh pathway. The cytotoxicity of the compounds was tested in parallel by measuring the cell viability using CellTiter-Fluor assay system (Promega, Madison, WI) in the same wells.
Tox21 Assay Protocol Summary:
3T3 Gli1-Luc cells were dispensed at 2,000 per well in 5uL of culture medium into white solid bottom 1536-well plates (Greiner Bio-One, Monroe, NC) using a Multidrop Combi (Thermo Scientific, Waltham, MA) dispenser. The assay plates were incubated at 37 C and 5% CO2 for 4hr, and then 23nL of compounds dissolved in DMSO and positive control were transferred using a Pintool station (Wako, San Diego, CA). The assay plates were incubated at 37C and 5% CO2 for 24hr. For viability read, after 23hr of compound treatment, 1uL of CellTiter-Fluor reagent (Promega Corporation, Madison, WI) was added to each well of the assay plates using Flying Reagent Dispenser (FRD, Aurora Discovery, San Diego, CA) and incubated the assay plates at 37C for 1hr. The fluorescence signal was quantified using a ViewLux plate reader (Perkin Elmer, Shelton, CT).
% is set by controls: 0 for no effect and ±100 for the full control effect.

| Structure (SMILES) | viability change, negative = cytotoxic |
| --- | --- |
| CC(=O)OCC1=C(C(=O)O)N2C(=O)[C@@H](N)[C@H]2SC1 | 1.92% [at 19 µM] (inactive) |
| Clc1ccc(C(Cl)(Cl)Cl)cn1 | 3.13% (inactive) |
| O=C(Cl)c1ccccc1 | 6.66% (inactive) |
| CCCC(C)C1(CC)C(=O)N=C(S)NC1=O (stereo not given) | -3.07% [at 42.5 µM] (inactive) |
| CCN1CCCC1CNC(=O)C(O)(c1ccccc1)c1ccccc1 (stereo not given) | -2.6% [at 42.5 µM] (inactive) |
| CCC(CC)(CNC(=O)CCCO)c1cccc(OC)c1 | 2.95% [at 42.5 µM] (inactive) |
| C(COCC1CO1)OCC1CO1 (stereo not given) | 7.43% (inactive) |
| CNC(=O)O/N=C(/CSC)C(C)(C)C | 0.0918% (inactive) |
| CC(C)(C1CCC(O)CC1)C1CCC(O)CC1 (stereo not given) | 10.1% (inactive) |
| CCN(CC)CCOC(=O)C(O)(c1ccccc1)c1ccccc1 | 0.132% [at 42.5 µM] (inactive) |
| O=C1CCCCC1Cl (stereo not given) | 2.09% (inactive) |
| CC(C)NCC(O)c1ccc([N+](=O)[O-])cc1 (stereo not given) | 4.08% [at 42.5 µM] (inactive) |
| CCCOC(=O)c1cncn1C(C)c1ccccc1 (stereo not given) | 0.0721% [at 42.5 µM] (inactive) |
| NC(=O)OCCCc1ccccc1 | -1.17% [at 42.5 µM] (inactive) |
| N#CN | -9.97% [at 240 µM] (inactive) |
| O=C/C=C/c1ccco1 | 3.98% (inactive) |
| CC(C)(O)C(Cl)(Cl)Cl | 1.73% [at 42.5 µM] (inactive) |
| CCOC(=O)Nc1cccc(OC(=O)Nc2ccccc2)c1 | 2.99% (inactive) |
| CCCCCCC(=O)CCCCCC/C=C/C[C@@H](O)[C@H](O)[C@@](N)(CO)C(=O)O | 4.09% [at 19 µM] (inactive) |
| CC(Cc1ccccc1)NCCCCl (stereo not given) | 7.26% [at 42.5 µM] (inactive) |

| Structure (SMILES) | viability change, negative = cytotoxic |
| --- | --- |
| NNCc1ccccc1 | -9.09% (inactive) |
| N=C(N)[Se] | -23.8% (inactive) |
| N[C@@H]1C[C@H]1c1ccccc1 | 6.58% [at 42.5 µM] (inactive) |
| N[C@@H](Cc1ccc(Oc2cc(I)c(O)c(I)c2)c(I)c1)C(=O)O | -16.2% [at 42.5 µM] (inactive) |
| Cn1c(CCCC(=O)O)nc2cc(N(CCCl)CCCl)ccc21 | -0.618% [at 42.5 µM] (inactive) |
| ClC(Cl)(Cl)Cl | 1.36% (inactive) |
| COC(=O)c1ccc(CBr)cc1 | -9.11% (inactive) |
| CCOC(=O)C(SP(=S)(OC)OC)c1ccccc1 (stereo not given) | 5.77% (inactive) |
| C=C1CC[C@@]2(O)[C@H]3Cc4ccc(O)c5c4[C@@]2(CCN3CC2CC2)[C@H]1O5 | -5.53% [at 42.5 µM] (inactive) |
| CCN[C@@H](C)Cc1ccccc1 | -4.46% (inactive) |
| N#CC(Br)(Br)C(N)=O | -0.834% (inactive) |
| O=S1(=O)OCCO1 | -5.01% (inactive) |
| ClCC1CO1 (stereo not given) | -4.5% (inactive) |
| CNC(=O)Oc1ccccc1C(C)C | -0.676% (inactive) |
| O=CCCl | 0.913% (inactive) |
| CN(C)C(=O)Oc1cc(OC(=O)N(C)C)cc(C(O)CNC(C)(C)C)c1 (stereo not given) | -1.43% [at 42.5 µM] (inactive) |
| CCN[C@@H](C)Cc1cccc(C(F)(F)F)c1 | -2.09% [at 42.5 µM] (inactive) |
| O=C(O)C(F)(F)C(F)(F)C(F)(F)C(F)(F)C(F)(F)C(F)(F)F | 17.3% (inactive) |
| C=CCC1(C(C)CC)C(=O)NC(=O)NC1=O (stereo not given) | 10.9% [at 42.5 µM] (inactive) |
| CCCC[N+](=O)[O-] | 3.38% (inactive) |
